Assay results: PubChem BioAssay (NCI)
This is part of a sample that, as a whole, favours compounds with a hit. Of some 83,000 tested, about 20% had one in any assay.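 The test compound was applied at a single concentration to cells in 96-well plates for 48 hours, and percent growth was recorded.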 Unmarked numbers belong to inactive results. The source made the active and inactive calls. Rule for the calls: active = growth percent below 10; inactive = the rest.

These compounds were tested on EKVX NSCLC (assay: NCI-60 one-dose screen, 48 h (100 = growth as untreated, 0 = no growth, -100 = all killed)). Details: 10 µM unless noted.
In the case of `CCCCCN1C=C/C(=C\C(=O)N(C)c2ccc(Oc3ccccc3)cc2)c2ccccc21`, the growth is reported as 56.6%.
`O=C1Nc2cc(-c3ccc(NC(=O)C4CC4)cc3)ccc2/C1=C/c1ccc[nH]1` showed a growth of 47.6%.
With `COc1cc2nc(-c3ccc(Cl)cc3)cc(OCCCN3CCCC3)c2cc1OC` the growth was 65.8%.
`CCCOC(=O)N[C@H]1CCc2c(Cl)c(OC)c(OC)c(OC)c2-c2ccc(SC)c(=O)cc21` showed a growth of 48.1%.
Work on `CCCCCCOc1ccc(/C=N/Nc2cc(C)nc3ccc(Cl)cc23)cc1` yielded a growth of 56.2%.
`Nc1c(C(=O)Nc2cccc3cnccc23)sc2nc3c(cc12)CN(Cc1ccccc1)CC3` showed a growth of 101%.
For `CCCCOc1ccc(/C(C)=N/Nc2cc(C)nc3ccc(Br)cc23)cc1`, the growth was 88.2%.
For `Cc1cnc(C(=O)Nc2nc3ccc(S(=O)(=O)Nc4ccc(C(C)(C)C)cc4)cc3[nH]2)cn1`, the growth was 51%.
With `CCN1CCN(CCNc2nccc(-c3c(-c4cccc(OC)c4)nc4occn34)n2)S1(=O)=O` the growth was 90.9%.
Work on `CCCCOc1ccc(/C=N/Nc2cc(C)nc3ccc(Br)cc23)cc1` yielded a growth of 69.9%.
In the case of `O=c1[nH]nc(-c2ccccc2)c2sc3ncc(-c4ccc(Br)cc4)n3c12`, the growth is reported as 67.3%.
For `O=C(Nc1ccc(NC(=O)c2cc(=O)[nH]c3ccccc23)cc1)Nc1cccc(Cl)c1`, the growth was 85.2%.
With `N#Cc1cc(-c2nc3ccccc3s2)c(=O)n(NS(=O)(=O)c2ccccc2)c1N` the growth was 101%.
`Oc1ccc(C(c2ccc(O)cc2)c2ccc(Br)cn2)cc1` was tested, and the growth was -37.1% (active).
`CCOC(=O)[C@@H]1CCCN(S(=O)(=O)c2ccc(S(=O)(=O)N(CC)CC)c(F)c2)C1` was tested, and the growth was 46.9%.
`N#Cc1cccc(-c2ccc3c(c2)NC(=O)/C3=C\c2ccc[nH]2)c1` was tested, and the growth was 25.2%.
Compound `O=[N+]([O-])c1cc(Br)c2cccc3c2c1CC3` has a growth of 109%.
`NS(=O)(=O)c1ccc(Cn2c(SCC(=O)N/N=C/c3ccccc3O)nc3ccccc3c2=O)cc1` showed a growth of 60.1%.
Work on `CCNC(=O)Oc1ccc(/C(=C(\C)c2ccccc2)c2ccc(OCCN(CC)CC)cc2)cc1` yielded a growth of 96%.
With `COc1ccc(C(=O)/C=C/c2cc3ccccc3n3nnnc23)cc1` the growth was 99.9%.
In the case of `O=C(N/N=C/c1ccc(Oc2ccccc2)cc1)c1cnn2c1NC(c1ccccc1)C2` (stereo not drawn), the growth is reported as 77.6%.
Work on `NC1=NN=C(N)C1=Cc1cc2ccccc2n2nnnc12` yielded a growth of 77%.
With `CCSCC1CC(O)(c2ccccc2)CC(c2ccc(F)cc2)O1` (stereo not drawn) the growth was 15.2%.
In the case of `Cc1cccc(NC(=O)Nc2ccc(-n3cnc4cc(-c5ccc(O)cc5)ccc43)cc2)c1`, the growth is reported as 35.8%.
Work on `COc1ccc(/C=C(\C#N)n2nc3cccc(F)c3n2)cc1` yielded a growth of 104%.
In the case of `Nc1n[nH]c2cccc(C#Cc3cccc(C(=O)Nc4cccc(C(F)(F)F)c4)c3)c12`, the growth is reported as 89.7%.
`O=C(Nc1ccccc1C(=O)N/N=C(\c1ccccc1)c1ccccn1)c1ccc(F)cc1` showed a growth of 16.8%.
`C=C1C(=O)O[C@H]2[C@H]1CC/C(C(=O)NCCCCCNC(=O)/C1=C/CC[C@@]3(C)O[C@H]3[C@H]3OC(=O)C(=C)[C@@H]3CC1)=C\CC[C@@]1(C)O[C@@H]21` showed a growth of 105%.
Work on `N#Cc1c(NCc2ccccc2I)sc2c1CCCCC2` yielded a growth of 78.8%.
`C=C1C(=O)O[C@H]2[C@H]1CC/C(COC(=O)NCC(C)c1ccc(CC(C)C)cc1)=C\CC[C@@]1(C)O[C@@H]21` (stereo partly drawn) was tested, and the growth was -6.2% (active).
`Cc1cc(C(=O)/C=C/c2ccc[nH]2)ccc1-n1ccc(C(F)(F)F)n1` was tested, and the growth was 87.4%.
With `C=C1C(=O)O[C@H]2[C@H]1CC/C(CNC(=O)/C=C/c1cccc(OC)c1)=C\CC[C@@]1(C)O[C@@H]21` the growth was -20.2% (active).
With `COc1cc(/C=N/NC(=O)c2cnn3c2NC(c2ccccc2)C3)ccc1Oc1ccccc1` (stereo not drawn) the growth was 58.1%.
`COc1cc(C2=C(c3cn(C)c4ccccc34)COC2=O)cc(OC)c1OC` showed a growth of 28.2%.
`COc1cc(/C=C\C(=O)O)ccc1OCc1ccccc1` gave a growth of 115%.
`COc1cc2c(=O)n(CCN)c3c4cc5c(cc4ccc3c2cc1OC)OCO5` was tested, and the growth was 52.7%.
Compound `CCCCCN1C=C/C(=C\C(=O)N(C)c2ccc(OC(F)(F)F)cc2)c2ccccc21` has a growth of 87.2%.
`CN(C)CC(O)c1ccc(/C=C/c2ccc(Cl)cc2)cc1` (stereo not drawn) showed a growth of 29.7%.
